# TDP43 rescue – rescues yeast growth from TDP-43 toxicity | TDP-43 expressing yeast growth rescue, BacTiter-Glo, 24 h | Potency, µM (top dose mostly 46.1 µM), actives largely listed as activators | 410,000 compounds, 1.8% hits | AID 652104; also: nearly all actives have a fitted effect of over 50% in size
#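 Cell-based yeast growth screen: TDP-43 expression induced in galactose, inoculum OD600=0.02 after raffinose pregrowth to mid-log. Read-out BacTiter-Glo luminescence at 24 hr, 30 deg C; inhibition of toxicity seen as signal increase.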
# Abeta rescue – A-beta toxicity reversal in yeast. Potency, µM (titrated, usually from 46.1 µM), usual class: activators. 410,000 compounds, 0.063% hits. yeast expressing A-beta42, growth rescue, OD600, 48 h; response scale: 0% DMSO, 100% iron-clioquinol control; also: nearly all actives have a fitted effect of over 55% in size
#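 Yeast A-beta toxicity model in growth medium with pinned compounds, 48 h at 30 C; growth read as absorbance at 600 nm. Normalized to FeCl3/clioquinol equimolar mix (positive) and DMSO (negative).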
# mIDH1 inhibitor – blocks human mutant IDH1 R132H enzyme. O75874. IDH1-R132H enzyme, NADPH consumption, diaphorase/resazurin fluorescence. Potency, µM (series often up to 76.6 µM), actives largely listed as inhibitors. 390,000 compounds, 0.093% hits; also: nearly all actives have a fitted effect of over 65% in size
# Target sequence (O75874 whole entry R132H, stated change not applied): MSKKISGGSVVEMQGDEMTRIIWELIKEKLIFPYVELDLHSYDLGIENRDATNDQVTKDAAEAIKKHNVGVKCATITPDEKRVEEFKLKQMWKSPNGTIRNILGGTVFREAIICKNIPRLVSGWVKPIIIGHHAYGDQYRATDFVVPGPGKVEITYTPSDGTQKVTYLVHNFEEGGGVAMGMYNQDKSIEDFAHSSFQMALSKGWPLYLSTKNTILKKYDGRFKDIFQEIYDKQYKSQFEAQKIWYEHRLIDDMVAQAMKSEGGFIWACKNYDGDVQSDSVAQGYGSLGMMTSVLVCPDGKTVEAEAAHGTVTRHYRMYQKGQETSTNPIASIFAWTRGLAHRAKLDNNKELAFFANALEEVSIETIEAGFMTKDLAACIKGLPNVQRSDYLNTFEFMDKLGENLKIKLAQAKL
#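 IDH1-R132H (0.5 ug/mL dispensed) in pH 7.5 Tris buffer was preincubated 30 min with compound, then given a substrate mix of 0.016 mM NADPH and 2 mM alpha-KG for 80 min at room temperature; remaining NADPH was read by diaphorase/resazurin fluorescence.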
# FUS yeast rescue – rescues growth of FUS-expressing yeast; AID 1347120; Potency, µM (highest dose often 76.6 µM), hits mostly activators; 390,000 compounds, 0.24% hits; S. cerevisiae FUS-expressing, growth rescue, OD600, 24 h; also: nearly all actives have a fitted effect of over 55% in size
#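 S. cerevisiae expressing FUS from galactose induction served as the toxicity model. Growth after 24hr at 30C, read as absorbance at 600 nm, indicates suppression of toxicity; compounds dosed at several concentrations.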
# aSyn yeast inh – rescues yeast growth from alpha-synuclein toxicity; Yeast expressing alpha-synuclein, growth rescue, BacTiter-Glo, 24 h; Potency, µM (series often up to 46.1 µM), usual class: activators; 370,000 compounds, 0.14% hits; AID 652106; also: nearly all actives have a fitted effect of over 65% in size
#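 Rescue of yeast growth: cells expressing toxic alpha-synuclein, induced in galactose at OD600 0.02, incubated with compound 24 h at 30 C. ATP luminescence quantified growth; inhibitors of toxicity appear as activators.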
# LDHA inh – LDHA (human) enzyme inhibition; purified LDHA, NADH/diaphorase-resazurin fluorescence; active compounds read low; activity change, % (values are at about 110 or 230 µM); 480,000 compounds, 0.15% hits; in the data active = activity change below about -30%; inconclusive = mostly about -25% to -30%
#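 Human LDH5 (2 nM) was incubated with 0.06 mM NADH and 0.2 mM pyruvate for 5 min at room temperature in Tris pH 7.4. Remaining NADH was coupled through diaphorase/resazurin, and resorufin fluorescence was read at 0 and 20 min.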
# Numbers stand for hits; 0 = inactive; ? = inconclusive; - = no result shown; [ ] = remark or other dose. This is a sample that favours compounds with a hit; in the whole collection about 2% have one here. Unless noted, calls follow the shape of the dose curve; as a rule, active = well fitted curve in the direction sought with a large enough effect; inconclusive = small, poorly fitted or top-dose-only effect, or another doubt; inactive = no such curve, though single readings can be large; an effect the other way counts as inactive or inconclusive.
SMILES,TDP43 rescue,Abeta rescue,mIDH1 inhibitor,FUS yeast rescue,aSyn yeast inh,LDHA inh
O=C(CNc1ccccc1-c1ccccc1)NCc1ccccc1,20µM,0,0,-,0,0
COC(=O)c1ccccc1SCC(=O)Nc1cccc2c(=O)[nH][nH]c(=O)c12,-,-,-,-,-,0
COC(=O)[C@]12C[C@H](CC(=O)N3CCCC3)C(=O)N(Cc3ccc(Cl)cc3Cl)C1=C[C@H](C(C)(C)C)O[C@@H]2C,-,-,-,18µM,-,-
Cc1ccc(-c2ccccc2)n1-c1cccc(C(=O)O)c1,35µM,0,0,0,0,0
Cc1ccc2c(COC(=O)CCCN=C3NS(=O)(=O)c4ccccc43)cc(=O)oc2c1C,-,-,-,-,-,0
O=C(CS(=O)(=O)c1cccc2nsnc12)Nc1ccccc1,0,0,0,0,0,0
O=C(CSc1nnc(-c2ccco2)n1-c1ccc(Cl)cc1)Nc1ccc(S(=O)(=O)Nc2nccs2)cc1,-,-,-,25µM,-,-
Cc1ccc(C(=O)/C=C/c2ccc(-c3ccccc3Cl)o2)cc1,-,-,-,-,-,0
c1ccc(-c2ccc(CNCC3CCCO3)cc2)cc1 (stereo not given),-,-,-,-,-,0
CC(C)N(C(=O)c1ccccc1-c1ccccc1)C(C)C,0,0,0,0,20µM,0
COc1ccccc1NC(=O)c1ccc(-c2ccccc2[N+](=O)[O-])o1,31.6µM,0,0,0,0,0
O=C(NCc1ccc(Cl)cc1)c1ccc2c(Cl)c3c(nc2c1)CCCC3,?,0,0,0,-,0
CCOc1ccc(C2C(C#N)=C(N)Oc3n[nH]c(-c4ccc(F)cc4)c32)cc1OCC (stereo not given),-,-,-,-,-,0
Cc1nc(COc2ccccc2C(=O)N2CCC(C)CC2)no1,-,-,-,-,-,0
CC(C)C(=O)N1CCN(c2ccc([N+](=O)[O-])cc2Cl)CC1,?,0,0,-,0,0
c1ccc(-c2ccnc3nc(N4CCN(c5ccccc5)CC4)nn23)cc1,13µM,0,0,0,0,0
COc1ccc(N(CC(=O)Nc2cc(C)on2)S(=O)(=O)c2cc(C)ccc2C)cc1,?,0,0,31.6µM,0,0
CCN(CC)C(=O)OCc1c(-c2ccccc2)ncc2ccccc12,0,0,0,0,0,0
CN(Cc1nc2ccccc2c(=O)[nH]1)C(=O)c1ccccc1OCc1ccc(Cl)cc1,20µM,0,0,0,0,0
Cc1c(Cl)cccc1NC(=S)NC1CCCC1,20µM,?,0,0,0,0
CSc1ccc(/C=C/C(=O)c2cccc(Br)c2)cc1,-,-,-,-,-,0
COc1ccc(-c2csc(C(O)c3ccc(F)c(F)c3)n2)cc1 (stereo not given),?,0,-,0,11.2µM,0
Cn1ccc2c(-c3cncc4ccccc34)cc3c(c21)C1CCC3C1 (stereo not given),28.2µM,0,-,0,0,0
CNC(=O)CCS(=O)(=O)Cc1coc(-c2ccc(F)cc2)n1,-,-,-,-,-,0
Clc1ccc(CSc2nnc(-c3ccncc3)o2)c(Cl)c1,2.82µM,0,0,0,-,0
SMILES,TDP43 rescue,Abeta rescue,mIDH1 inhibitor,FUS yeast rescue,aSyn yeast inh,LDHA inh
O=C(NCCc1ccccn1)c1ccc(OC(F)F)cc1,0[1.82 µM],0,0,0,0,0
CC(C)CC(C(=O)OCC(=O)Nc1cccc(Cl)c1)N1C(=O)C2CC=CCC2C1=O (stereo not given),35µM,0,0,-,0,0
Cc1cccc(C)c1-n1nnnc1C1c2ccccc2C(=O)N1CCC(C)C (stereo not given),0,0,-,0,0,0
CN(CC(=O)Nc1cccc(F)c1)C(=O)c1sccc1-c1ccccc1,0,0,0,0,0,0
COc1cccc(NC(=O)C(c2ccc(Cl)cc2)C(C)C)c1 (stereo not given),-,-,-,-,-,0
Cc1ccccc1N1C(N)=C(C#N)C(c2ccsc2)C2=C1CC(C)(C)CC2=O (stereo not given),-,-,-,-,-,0
Cc1nc(CS(=O)(=O)c2ccc(Cl)cc2)cc(Sc2ccccc2Cl)n1,35µM,0,0,0,0,0
COc1ccc(OC)c(-c2cc(C(=O)N3CCN(c4ccccc4)CC3)no2)c1,22µM,0,0,?,0,0
C[C@H](CO)N1C[C@H](C)[C@H](CN(C)S(=O)(=O)c2ccccc2)Oc2ccc(NC(=O)NC3CCCCC3)cc2CC1=O,0,0,0,22µM,0,0
CCN(CC)c1ccc2c(Cl)c(Br)c(=O)oc2c1,20µM,0,0,0,0,0
CCOC(=O)c1cc(-c2ccc(/C=N\n3cnnc3)o2)ccc1Cl,0,0,0,0,0,0
OC(c1ccccc1)c1nc(-c2cccs2)cs1 (stereo not given),?,0,-,0,0,0
CCOC(=O)Cc1csc(NC(=O)c2ccc3ncsc3c2)n1,14µM,0,0,0,0,0
O=Cc1ccc(N2Cc3ccccc3C2)cc1,3.16µM,0,0,0,0,0
CN(Cc1nc(-c2ccc(Cl)cc2)no1)C(=O)c1ccco1,0,0,0,0,0,0
Cc1cc(NC(=O)c2cccnc2)ccc1Br,11µM,0,0,0,0,0
CNCCN(C)C1CCCCC1,-,-,-,-,-,0
COC(=O)c1cc(NC(=O)c2cccc3ccccc23)cc(C(=O)OC)c1,-,-,-,-,-,0
O=c1[nH]c2ccc(Br)cc2c(-c2ccccc2)c1N1CCOCC1,0,0,?,0,0,0
O=C(NCc1ccccc1)c1cc(C2CCCCN2C(=O)CCc2ccccc2)on1 (stereo not given),35µM,0,-,0,0,0
COc1cc2c(C(=O)N3CCN(c4ccc(C)cc4)C(C)C3)cn(CC(C)C)c(=O)c2cc1OC (stereo not given),35.5µM,0,0,?,-,0
Cn1c(C(=O)N(Cc2ccccc2)Cc2ccccc2)cc2c(=O)n3ccccc3nc21,-,-,-,-,-,0
Cc1cccc2n[nH]nc12,-,-,-,-,-,0
CSc1ccc(CN2CCC(N3CC(C)OC(C)C3)CC2)cc1 (stereo not given),0,0,0,0,0,0
CCn1c(-c2ccccc2)c[nH]c1=S,0,0,0,0,0,0
SMILES,TDP43 rescue,Abeta rescue,mIDH1 inhibitor,FUS yeast rescue,aSyn yeast inh,LDHA inh
O=C(C1CCCCC1)N1CCN=C1SCc1cccc([N+](=O)[O-])c1,18µM,0,0,0,0,0
CC(=O)c1ccc(NC(=O)C(C)Sc2nc3nc(C)cc(C)c3c(=O)[nH]2)cc1 (stereo not given),-,-,-,-,-,0
Cc1ccc(-c2cc3ccccn3c2C=O)cc1C,-,-,-,-,-,0
Oc1cccc(C2c3[nH]c4ccccc4c3CCN2Cc2ccoc2)c1 (stereo not given),0,0,0,0,0,-121
Cc1cc(=O)n2[nH]c(NCc3ccccc3)nc2n1,-,-,-,-,-,0
O=C(CSc1ccc(-c2ccccn2)nn1)NCc1ccc(F)cc1,16µM,0,0,?,0,0
Cc1nnc(SCc2ccccc2Cl)c2cc3occc3n12,35µM,0,0,?,-,0

# Screening results: PubChem BioAssay, National Center for Advancing Translational Sciences (NCATS)
